According to the supplement of paper PMC6555819:

Tests used:
Assay in all cases: PBM binding z-score (relative to random genomic background probes); higher = stronger binding; sequences stand for … in GC…GCGATTGACAGCGTAGAATGAAGG
[1] = system: FXR:RXRa (NR concentration 270 nM, RXRa partner concentration 90 nM)
How it was run: (§1)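 For binding z-scores, the reference was random background probes on custom Agilent 4×180K protein-binding microarrays. These arrays were incubated 1 h with ligand-free nuclear receptor dimers in PBS pH 7.4, 2% milk, 0.02% Triton X-100, 1 mM DTT, 0.2 mg/mL BSA and 0.4 mg/ml salmon testes DNA. Fluorescence was scanned after antibody detection of each partner (one per run) and regression-normalized.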

[2] = system: LXRa:RXRa (NR concentration 270 nM, RXRa partner concentration 90 nM)
How it was run: as §1

[3] = system: LXRa homodimer (NR concentration 270 nM)
How it was run: as §1

[4] = system: LXRb:RXRa (NR concentration 270 nM, RXRa partner concentration 90 nM)
How it was run: as §1

[5] = system: LXRb homodimer (NR concentration 270 nM)
How it was run: as §1

[6] = system: PPARa:RXRa (NR concentration 270 nM, RXRa partner concentration 90 nM)
How it was run: as §1

[7] = system: PPARg:RXRa (NR concentration 180 nM, RXRa partner concentration 90 nM)
How it was run: as §1

[8] = system: PPARg:RXRa 270nM:90nM, anti-RXR (NR concentration 270 nM, RXRa partner concentration 90 nM)
How it was run: as §1

[9] = system: PPARg:RXRa 30nM:10nM, anti-RXR (NR concentration 30 nM, RXRa partner concentration 10 nM)
How it was run: as §1

[10] = system: PPARg:RXRa 90nM:30nM, anti-RXR (NR concentration 90 nM, RXRa partner concentration 30 nM)
How it was run: as §1

CGTTCAAGGTCAGAGAGGTCAGTGAATGCCGAGT
PBM binding z-score [1]: 6.69 | PBM binding z-score [2]: 5.26 | PBM binding z-score [3]: 3.71 | PBM binding z-score [4]: 4.58 | PBM binding z-score [5]: 0.61 | PBM binding z-score [6]: 5.27 | PBM binding z-score [7]: 4.38 | PBM binding z-score [8]: 4.69 | PBM binding z-score [9]: 1.58 | PBM binding z-score [10]: 3.31

GCTAGTTGGTCAGTAAAAGGTCACACAACGGTCG
PBM binding z-score [1]: 3.52 | PBM binding z-score [2]: 4.37 | PBM binding z-score [3]: 4.08 | PBM binding z-score [4]: 4.15 | PBM binding z-score [5]: 0.685 | PBM binding z-score [6]: 4.73 | PBM binding z-score [7]: 3.31 | PBM binding z-score [8]: 4.38 | PBM binding z-score [9]: 2.61 | PBM binding z-score [10]: 4.66

CGTCCAAGGTCAGCAGGTCAGTAAAAGCGACGTG
PBM binding z-score [1]: 5.97 | PBM binding z-score [2]: 4.07 | PBM binding z-score [3]: 0.614 | PBM binding z-score [4]: 3.22 | PBM binding z-score [5]: -0.235 | PBM binding z-score [6]: 4.9 | PBM binding z-score [7]: 3.97 | PBM binding z-score [8]: 4.43 | PBM binding z-score [9]: 1.37 | PBM binding z-score [10]: 2.87

CCAACTAGGTCATCCAGGACAGTGAATACATTGA
PBM binding z-score [1]: 3.96 | PBM binding z-score [2]: 2.83 | PBM binding z-score [3]: 1.3 | PBM binding z-score [4]: 2.48 | PBM binding z-score [5]: 0.7 | PBM binding z-score [6]: 4.41 | PBM binding z-score [7]: 6.66 | PBM binding z-score [8]: 5.59 | PBM binding z-score [9]: 2.96 | PBM binding z-score [10]: 4.83

TCGAGTAGGTTACCAATGGGGCATTAAGCTTTCT
PBM binding z-score [1]: -0.382 | PBM binding z-score [2]: 1.24 | PBM binding z-score [3]: -0.459 | PBM binding z-score [4]: 0.663 | PBM binding z-score [5]: -1.11 | PBM binding z-score [6]: 0.96 | PBM binding z-score [7]: 0.247 | PBM binding z-score [8]: 1.17 | PBM binding z-score [9]: 1.39 | PBM binding z-score [10]: 1.18

CCTACTAGGTCAATGGTCAGCTAAAGCAGCTCGC
PBM binding z-score [1]: 3.38 | PBM binding z-score [2]: 2.41 | PBM binding z-score [3]: 0.529 | PBM binding z-score [4]: 1.87 | PBM binding z-score [5]: 0.47 | PBM binding z-score [6]: 4.62 | PBM binding z-score [7]: 8.83 | PBM binding z-score [8]: 7.23 | PBM binding z-score [9]: 6.92 | PBM binding z-score [10]: 7.71

CCGACTGGGGCATAGGGTTACCATAAGCCAGCCC
PBM binding z-score [1]: 0.216 | PBM binding z-score [2]: 1.62 | PBM binding z-score [3]: -0.605 | PBM binding z-score [4]: 0.389 | PBM binding z-score [5]: -0.905 | PBM binding z-score [6]: 2.07 | PBM binding z-score [7]: 3.45 | PBM binding z-score [8]: 4.29 | PBM binding z-score [9]: 2.36 | PBM binding z-score [10]: 4

AGAACGAGGGCAATGAGTTGTTAGCACGGGTGGC
PBM binding z-score [1]: 0.161 | PBM binding z-score [2]: 0.00811 | PBM binding z-score [3]: -0.446 | PBM binding z-score [4]: -0.26 | PBM binding z-score [5]: -1.01 | PBM binding z-score [6]: 1.23 | PBM binding z-score [7]: 1.18 | PBM binding z-score [8]: 0.817 | PBM binding z-score [9]: 0.096 | PBM binding z-score [10]: 0.514

CCGACTGGGCCAAGGTTACCATAACGCACAGCCA
PBM binding z-score [1]: 0.00014 | PBM binding z-score [2]: 0.358 | PBM binding z-score [3]: -0.181 | PBM binding z-score [4]: 0.279 | PBM binding z-score [5]: -1.2 | PBM binding z-score [6]: 1.01 | PBM binding z-score [7]: 1.97 | PBM binding z-score [8]: 2.37 | PBM binding z-score [9]: 0.199 | PBM binding z-score [10]: 1.39

CCTACTAGGCCAAAAAGGTCATTGATGCCGATAA
PBM binding z-score [1]: 3.79 | PBM binding z-score [2]: 4.67 | PBM binding z-score [3]: 3.6 | PBM binding z-score [4]: 4.54 | PBM binding z-score [5]: 0.985 | PBM binding z-score [6]: 4.84 | PBM binding z-score [7]: 3.56 | PBM binding z-score [8]: 4.24 | PBM binding z-score [9]: 1.54 | PBM binding z-score [10]: 3.67

ATCTCTAGGTAAAAGTTCAGTGCATCCCGAGGAT
PBM binding z-score [1]: 0.914 | PBM binding z-score [2]: 1.67 | PBM binding z-score [3]: 1.72 | PBM binding z-score [4]: 0.979 | PBM binding z-score [5]: 0.86 | PBM binding z-score [6]: 4.39 | PBM binding z-score [7]: 8.17 | PBM binding z-score [8]: 7.48 | PBM binding z-score [9]: 7.56 | PBM binding z-score [10]: 8.52

TCTAGTGGGTCACGGAGGTCACACACGACGGGTA
PBM binding z-score [1]: 6.17 | PBM binding z-score [2]: 5.14 | PBM binding z-score [3]: 2.85 | PBM binding z-score [4]: 4.62 | PBM binding z-score [5]: 0.568 | PBM binding z-score [6]: 5.74 | PBM binding z-score [7]: 9.39 | PBM binding z-score [8]: 7.63 | PBM binding z-score [9]: 5.61 | PBM binding z-score [10]: 7.51

GATACAGGGTCAGCTGGAGGCCAGAGTATGGAAA
PBM binding z-score [1]: 5.07 | PBM binding z-score [2]: 2.76 | PBM binding z-score [3]: -0.49 | PBM binding z-score [4]: 2.38 | PBM binding z-score [5]: -0.887 | PBM binding z-score [6]: 4.47 | PBM binding z-score [7]: 3.91 | PBM binding z-score [8]: 3.62 | PBM binding z-score [9]: 1.24 | PBM binding z-score [10]: 2.49

ATCTCTAGGTAAAAGTCCAGTGAATCCCGAGGAT
PBM binding z-score [1]: 0.192 | PBM binding z-score [2]: 0.0512 | PBM binding z-score [3]: -0.0646 | PBM binding z-score [4]: -0.297 | PBM binding z-score [5]: 0.61 | PBM binding z-score [6]: 0.598 | PBM binding z-score [7]: 1.24 | PBM binding z-score [8]: 3.02 | PBM binding z-score [9]: 1.28 | PBM binding z-score [10]: 2.94

CCTAATTGGTCAGGAGGTCACACACCGGATATGA
PBM binding z-score [1]: 3.74 | PBM binding z-score [2]: 3.59 | PBM binding z-score [3]: 2.27 | PBM binding z-score [4]: 3.64 | PBM binding z-score [5]: 1.07 | PBM binding z-score [6]: 4.42 | PBM binding z-score [7]: 3.88 | PBM binding z-score [8]: 4.51 | PBM binding z-score [9]: 2.08 | PBM binding z-score [10]: 4.16

ACTAGCAGGACAAGGGTCACTCAAGATTAGTCCG
PBM binding z-score [1]: 2.6 | PBM binding z-score [2]: 3.07 | PBM binding z-score [3]: 0.432 | PBM binding z-score [4]: 2.76 | PBM binding z-score [5]: 0.105 | PBM binding z-score [6]: 4.3 | PBM binding z-score [7]: 6.63 | PBM binding z-score [8]: 6.93 | PBM binding z-score [9]: 5.71 | PBM binding z-score [10]: 7.29

GGAAAGAGGGCATTCGAGTTGATAGCATGGCGAT
PBM binding z-score [1]: 1.74 | PBM binding z-score [2]: 2.82 | PBM binding z-score [3]: 0.148 | PBM binding z-score [4]: 1.13 | PBM binding z-score [5]: 0.213 | PBM binding z-score [6]: 1.92 | PBM binding z-score [7]: 0.905 | PBM binding z-score [8]: 1.19 | PBM binding z-score [9]: 0.366 | PBM binding z-score [10]: 0.958

CCTAGTTGGTCAAGGTCACTCACGCTATAGGTAC
PBM binding z-score [1]: 3.8 | PBM binding z-score [2]: 3.42 | PBM binding z-score [3]: 1.94 | PBM binding z-score [4]: 3.17 | PBM binding z-score [5]: 0.615 | PBM binding z-score [6]: 3.67 | PBM binding z-score [7]: 2.44 | PBM binding z-score [8]: 3.08 | PBM binding z-score [9]: 0.743 | PBM binding z-score [10]: 2.05

TGAATGAGGTTAAAGATCAGAGAACGTGGCGTCG
PBM binding z-score [1]: 3.2 | PBM binding z-score [2]: 2.25 | PBM binding z-score [3]: -0.274 | PBM binding z-score [4]: 1.7 | PBM binding z-score [5]: 0.104 | PBM binding z-score [6]: 4.43 | PBM binding z-score [7]: 6.08 | PBM binding z-score [8]: 6.65 | PBM binding z-score [9]: 5.22 | PBM binding z-score [10]: 6.58

CCTTACGGGTCAAGGTTATAGGACGGGTGGTACG
PBM binding z-score [1]: 5.27 | PBM binding z-score [2]: 3.82 | PBM binding z-score [3]: 0.302 | PBM binding z-score [4]: 3.28 | PBM binding z-score [5]: 0.221 | PBM binding z-score [6]: 5.05 | PBM binding z-score [7]: 4.55 | PBM binding z-score [8]: 4.69 | PBM binding z-score [9]: 2.05 | PBM binding z-score [10]: 3.36

TAGCCTAGGTAAGATCGGGCCAGTATACGCTATA
PBM binding z-score [1]: -0.504 | PBM binding z-score [2]: -0.787 | PBM binding z-score [3]: -0.612 | PBM binding z-score [4]: -0.831 | PBM binding z-score [5]: -1.39 | PBM binding z-score [6]: -0.58 | PBM binding z-score [7]: 0.0812 | PBM binding z-score [8]: -0.494 | PBM binding z-score [9]: -0.743 | PBM binding z-score [10]: -0.292

CTCGAAAGGTCGGGTGAGGTGAGTATACGGATAA
PBM binding z-score [1]: 3 | PBM binding z-score [2]: 2.3 | PBM binding z-score [3]: 0.0705 | PBM binding z-score [4]: 2.18 | PBM binding z-score [5]: 0.195 | PBM binding z-score [6]: 3.49 | PBM binding z-score [7]: 1.32 | PBM binding z-score [8]: 1.78 | PBM binding z-score [9]: 0.448 | PBM binding z-score [10]: 1.04

CCTACTTGGCCATCAGGTCATTGATATCAACGTT
PBM binding z-score [1]: 2.95 | PBM binding z-score [2]: 1.81 | PBM binding z-score [3]: 2.06 | PBM binding z-score [4]: 2.21 | PBM binding z-score [5]: 0.454 | PBM binding z-score [6]: 2.12 | PBM binding z-score [7]: 0.623 | PBM binding z-score [8]: 1.36 | PBM binding z-score [9]: 0.665 | PBM binding z-score [10]: 1.13
